Measured values: PubChem BioAssay (NCATS)
“And” between values parts separate entries of the source, which are not always exact repeats. Equal values may be shown once. Records with an inconclusive call do not appear. The source made the active and inactive calls. Unless noted, the call rests on the fitted dose curve; in most records, active means well fitted curve in the direction sought with a large enough effect; inconclusive means small, poorly fitted or top-dose-only effect, or another doubt; inactive means no such curve, though single readings can be large; an effect the other way counts as inactive or inconclusive.

How the values were obtained:
[1] = Cell Viability - BJ (AID 421; calls by dose curve;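 further: potency means the concentration at half of the fitted maximal effect; cells exposed to compound for 40 hours at 37 °C before readout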); conditions: BJ fibroblast viability, qHTS
Summary of the method: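 Luminescent ATP signal (CellTiter-Glo, 20 min at room temperature) served as the read-out of viable BJ cells after 40 hours of compound treatment. Responses were scaled between DMSO and 100 uM tamoxifen, and AC50 values were obtained by Hill modeling.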

[2] = Cell Viability - Jurkat (AID 426;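 active means dose-dependent loss of cell ATP signal giving a full or clear fitted curve, ranked by lower potency value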; further: potency means the concentration at half of the fitted maximal effect); conditions: qHTS
Summary of the method: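 Jurkat (clone E6-1, human T-cell leukemia) cells, 5000/well in complete medium, were exposed to compound for 40 hr at 37 °C. Viability was read as intracellular ATP by CellTiter-Glo luminescence; AC50 came from Hill fits of concentration-response data.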

[3] = Cell Viability - Hek293 (AID 427;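 active means compounds whose dose-response curve shows a full or clear partial loss of cell viability, called from curve shape rather than a numeric limit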;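 further: potency means the concentration at half of the fitted maximal effect; cells exposed to compound for 40 hours at 37 °C before reading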); conditions: qHTS
Summary of the method: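 Luminescent ATP read-out (CellTiter-Glo, 20 min RT) after 40 hr compound exposure at 37 °C in complete medium. Signal normalized to DMSO (basal) and 100 uM tamoxifen (100% inhibition); concentration-response fitted with the standard Hill equation to give AC50.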

[4] = Cell Viability - MRC5 (AID 434; calls by dose curve;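 further: potency means the concentration at half of the fitted maximal effect; potency reflects cytotoxicity seen as loss of intracellular ATP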); conditions: MRC5 lung fibroblast viability, qHTS
Summary of the method: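 MRC5 normal human lung fibroblasts (1500/well) were treated with compounds for 40 hr at 37 °C in complete medium, and viable cells were measured as intracellular ATP by CellTiter-Glo luminescence. AC50 came from Hill fits, normalized to DMSO and 100 uM tamoxifen.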

[5] = Cell Viability - SK-N-SH (AID 435; calls by dose curve;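 further: potency means the concentration at half of the fitted maximal effect; compound exposure lasted 40 h at 37 °C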); conditions: SK-N-SH neuroblastoma cell viability qHTS
Summary of the method: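 SK-N-SH neuroblastoma cells (1500/well) treated 40 h at 37 °C in complete medium; viability read as cellular ATP by CellTiter-Glo luminescence. Normalized to DMSO and 100 uM tamoxifen; AC50 from Hill fits of qHTS concentration-response.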

[6] = target: Mitogen-activated protein kinase 10 (Mus musculus) (UniProt Q61831); test: JNK3 AlphaScreen Assay (AID 530; active means well fitted curve in either direction with a large enough effect, not every such curve was filed as active;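 further: kinase came from lysate of stimulated human HepG2 cells; signal reports phosphorylation of biotinylated GST-cJun 1-79 at Ser73 with 10 µM ATP; on the % scale 0 is the no-effect control and ±100 the full control effect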); conditions: JNK3 lysate, c-Jun phosphorylation; series mostly up to 57.1 µM
Summary of the method: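 JNK3 came from HepG2 lysates pre-activated with IL-1beta and TNF-alpha and phosphorylated biotinylated GST-cJun (1-79) at 10 uM ATP, pH 7.6, room temperature. Compounds were titrated. AlphaScreen signal used anti-phospho-cJun (Ser73) antibody.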

[7] = Cell Viability - H-4-II-E (AID 543); conditions: H-4-II-E rat hepatoma viability; series mostly up to 92.2 µM; further: on the % scale 0 is the no-effect control and ±100 the full control effect; nearly all actives have a fitted effect of over 35% in size
Summary of the method: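 Rat hepatoma H-4-II-E cells (1500/well) were plated, incubated 5 hr at 37 °C, then exposed to compounds for 40 hr at 37 °C. Cellular ATP was read by CellTiter-Glo luminescence; AC50 came from Hill-equation fits of concentration-response data.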

[8] = Cell Viability - SH-SY5Y (AID 544); conditions: SH-SY5Y neuroblastoma cell viability; series mostly up to 92.2 µM; further: nearly all actives have a fitted effect of over 55% in size
Summary of the method: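 Human neuroblastoma SH-SY5Y cells (1500/well) in complete medium were exposed to compounds for 40 hr at 37 °C; intracellular ATP was then quantified by CellTiter-Glo luminescence after 20 min at room temperature. AC50 came from Hill-equation concentration-response fits.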

[9] = Cell Viability - Mesenchymal (AID 546); conditions: mesenchymal cells viability, qHTS; activity change, negative = cytotoxicity: at 91.7 µM (top of the series);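 further: cells exposed to compound for 40 hours before reading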
Summary of the method: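 Normal human renal glomerulus-derived kidney mesenchymal cells, 1000 per well in complete medium, were treated with compounds for 40 hr at 37 °C. Viability was read as intracellular ATP by CellTiter-Glo luminescence; AC50 values came from Hill-equation fits of qHTS concentration-response data.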

[10] = Cellular Toxicity (caspase-3) HUV-EC-C (AID 656); conditions: HUV-EC-C cells, caspase-3 activation (apoptosis), vehicle = 0, 100 µM tamoxifen = 100%; series mostly up to 92.2 µM
Summary of the method: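 HUV-EC-C cells (1000/well) in complete medium, compound-treated 16 h at 37 °C; caspase-3/7 activity read by Caspase-Glo 3/7 luminescence. Normalized to DMSO (basal) and 100 uM tamoxifen (100%); AC50 from Hill-equation concentration-response fits.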

[11] = Cellular Toxicity (caspase-3) MRC-5 (AID 659); conditions: MRC-5 cells, luminescence, normalized: DMSO 0%, 10 µM staurosporine 100%; series mostly up to 91.7 µM
Summary of the method: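 Luminescence from caspase-cleaved aminoluciferin substrate (Caspase-Glo 3/7, 1 hr RT) reports caspase 3/7 activity in MRC-5 lung fibroblasts after 16 hr compound exposure. Normalized to DMSO basal and 10 uM staurosporine as 100%; AC50 from Hill fits.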

[12] = Cellular Toxicity (caspase-3) Mesangial (AID 660); conditions: mesangial cells, normalized: DMSO 0%, 100 µM tamoxifen 100%; series mostly up to 91.7 µM;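 further: cells exposed to compound for 16 h before the caspase read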
Summary of the method: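 Human renal glomerular mesangial cells (1000/well) were treated with compounds for 16 h at 37 °C in complete medium, then caspase 3/7 activity was read by Caspase-Glo luminescence. Data were normalized to DMSO and 100 uM tamoxifen; AC50 from Hill fits.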

[13] = Cellular Toxicity (caspase-3) Hek293 (AID 664); conditions: HEK293 caspase-3 activation, DMSO = 0%, 100 µM tamoxifen = 100%; series mostly up to 92.2 µM;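 further: cells exposed to compound for 16 h at 37 °C before readout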
Summary of the method: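 HEK293 cells were exposed to compounds in complete medium for 16 hr at 37 °C, then caspase-3/7 activity was read by Caspase-Glo 3/7 luminescence after 20 min at room temperature. Data normalized to DMSO and 100 uM tamoxifen; AC50 from Hill fits.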

[14] = Cellular Toxicity (caspase-3) N2a (AID 665); conditions: N2a cells, luminescence, normalized: DMSO 0%, 10 µM staurosporine 100%; series mostly up to 92.2 µM;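 further: compound exposure lasted 16 h at 37 °C before readout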
Summary of the method: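 Mouse N2a neuroblastoma cells (1500/well) were treated with compounds for 16 h at 37 °C, then caspase-3/7 activity was read by Caspase-Glo luminescence after 1 h at room temperature. Data were normalized to DMSO and 10 uM staurosporine; AC50 from Hill fits.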

[15] = Cellular Toxicity (caspase-3) NIH 3T3 (AID 666); conditions: NIH 3T3 caspase-3 activation, apoptosis/toxicity, 0% DMSO, 100% is 100 µM tamoxifen; series mostly up to 92.2 µM;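 further: caspase signal read after 16 h compound exposure; 0% = DMSO basal and 100% = 100 µM tamoxifen stimulation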
Summary of the method: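 Mouse NIH 3T3 fibroblasts (1000 cells/well) were treated with compound for 16 hr at 37°C in complete medium; caspase-3/7 activity was read by Caspase-Glo luminescence. Normalized to DMSO and 100 uM tamoxifen; AC50 from Hill fits.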

[16] = Cellular Toxicity (caspase-3) Renal Proximal Tubule (AID 667); conditions: renal proximal tubule cells, primary cells freshly taken from rat, solvent-only wells 0%, staurosporine 100%; series mostly up to 91.7 µM;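 further: cells exposed to compound for 16 hours at 37 °C before detection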
Summary of the method: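 Freshly isolated primary rat kidney proximal tubule cells, 1000/well, treated 16 hr at 37 °C, then Caspase-Glo 3/7 luminescence after 1 hr. Normalized to DMSO and 10 uM staurosporine; AC50 from Hill fit.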

[17] = Cell Viability - LYMP1-002 - Assay at 16 hr (AID 948); conditions: LYMP1-002 lymphoblastoid cell viability; series mostly up to 92.2 µM;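 further: 0% = DMSO alone and full effect = 92 µM tetraoctylammonium bromide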
Summary of the method: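 LYMP1-002 human lymphoblastoid cells, 2500/well, were treated with compounds for 16 hr at 37 C in complete medium. Viability was read as intracellular ATP by CellTiter-Glo luminescence, and AC50 was derived from a Hill fit to concentration-response data.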

[18] = qHTS Assay for Identification of Small Molecule Inducers of Hypoxia Response (AID 2120; active means well fitted curve in the direction sought with a large enough effect in the signal ratio, with a control signal flat, not every such curve was filed as active; the % refers to the signal ratio; further: 0% is about no effect); conditions: hypoxia response reporter cells, beta-lactamase ratio readout; series mostly up to 104 µM
Summary of the method: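 HRE-beta-lactamase reporter in CellSensor HRE-bla ME-180 cells, 2500 cells/well in Opti-MEM with 0.5% dialyzed FBS; compounds tested as titration series, 17 h at 37 degrees C. CCF4 substrate 2.5 h at room temperature; AC50 from 460/530 nm ratio.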

[19] = target: Peroxisome proliferator-activated receptor alpha (Homo sapiens) (UniProt Q07869); test: qHTS assay for small molecule agonists of the peroxisome proliferator-activated receptor alpha (PPARalpha) signaling pathway (AID 651778); conditions: PathHunter PPARalpha complementation, chemiluminescence, 6 h; max response: active compounds read high; further: % of control where 0% means no effect
Summary of the method: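 Cells plated at 2,000/well and held overnight at 37 C, 5% CO2, then compound added by pin tool for 6 hr; after PathHunter detection reagent and 60 min at room temperature, chemiluminescence from enzyme complementation was read.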

[20] = qHTS assay for small molecule agonists of the antioxidant response element (ARE) signaling pathway measured by Nrf2-dependant transcriptional activity - cell viability counter screen (AID 720653; active means well fitted curve in the direction sought with a large enough effect in the repeat runs; an effect the other way counts as inactive or inconclusive; further: on the % scale 0 is the no-effect control and ±100 the full control effect); conditions: ARE-bla HepG2 viability, CellTiter-Glo ATP luminescence, 16 h; max response: active compounds read low
Summary of the method: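 ARE-bla HepG2 cells (2,000/well) rested 5 hrs at 37C/5% CO2, then exposed to compounds in DMSO for 16 hrs. Viability was read in the same wells as intracellular ATP by luminescence, 30 min at room temperature after reagent addition.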

Chain of Peroxisome proliferator-activated receptor alpha (Homo sapiens) (Q07869 whole entry, looked up): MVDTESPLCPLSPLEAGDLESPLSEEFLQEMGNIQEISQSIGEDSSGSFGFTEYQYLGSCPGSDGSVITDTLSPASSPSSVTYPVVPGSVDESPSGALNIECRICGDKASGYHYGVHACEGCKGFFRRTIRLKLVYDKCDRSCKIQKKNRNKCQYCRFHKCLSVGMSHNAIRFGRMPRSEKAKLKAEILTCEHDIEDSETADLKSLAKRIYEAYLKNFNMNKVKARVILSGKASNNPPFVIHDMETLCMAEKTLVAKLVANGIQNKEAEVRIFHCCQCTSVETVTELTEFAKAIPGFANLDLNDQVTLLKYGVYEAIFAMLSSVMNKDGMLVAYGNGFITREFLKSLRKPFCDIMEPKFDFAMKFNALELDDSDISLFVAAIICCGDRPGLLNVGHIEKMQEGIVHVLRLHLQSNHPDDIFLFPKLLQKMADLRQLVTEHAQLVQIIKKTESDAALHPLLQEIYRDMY

Nc1ccc(S(=O)(=O)O)cc1
inactive: Potency [1] > 92 µM | Potency [2] > 92 µM | Potency [3] > 92 µM | Potency [4] > 92 µM | Potency [5] > 92 µM | Potency [6] | Potency [7] | Potency [8] | activity change, negative = cytotoxicity [9] 9.75% | outcome [10] | outcome [11] | outcome [12] | outcome [13] | outcome [14] | outcome [15] | outcome [16] | Potency [17] | outcome [18] | max response [19] -1.01% and -2.98% | max response [20] 0.96% and 3.16%

CC1(C)CC(N=C=O)CC(C)(CN=C=O)C1 (stereo not given)
inactive: Potency [1] > 92 µM | Potency [2] > 92 µM | Potency [3] > 92 µM | Potency [4] > 92 µM | Potency [5] > 92 µM | Potency [6] | Potency [7] | Potency [8] | activity change, negative = cytotoxicity [9] 8.39% | outcome [10] | outcome [11] | outcome [12] | outcome [13] | outcome [14] | outcome [15] | outcome [16] | Potency [17] | outcome [18] | max response [19] -1.83% and -0.793% | max response [20] 6.59% and -15.1%

Cc1ccc([N+](=O)[O-])cc1N
inactive: Potency [1] > 92 µM | Potency [2] > 92 µM | Potency [3] > 92 µM | Potency [4] > 92 µM | Potency [5] > 92 µM | Potency [6] | Potency [7] | Potency [8] | activity change, negative = cytotoxicity [9] -1.39% | outcome [10] | outcome [11] | outcome [12] | outcome [13] | outcome [14] | outcome [15] | outcome [16] | Potency [17] | outcome [18] | max response [19] -4.31% and -1.18% | max response [20] -2.84% and 7.73%

Clc1cc(Cl)c(Cl)c(Cl)c1Cl
inactive: Potency [1] > 92 µM | Potency [2] > 92 µM | Potency [3] > 92 µM | Potency [4] > 92 µM | Potency [5] > 92 µM | Potency [6] | Potency [7] | Potency [8] | activity change, negative = cytotoxicity [9] -0.0158% | outcome [10] | outcome [11] | outcome [12] | outcome [13] | outcome [14] | outcome [15] | outcome [16] | Potency [17] | outcome [18] | max response [19] -5.3% and -0.232% | max response [20] -0.0319% and -1.01%

CCCCC(CC)CN (stereo not given)
inactive: Potency [1] > 92 µM | Potency [2] > 92 µM | Potency [3] > 92 µM | Potency [4] > 92 µM | Potency [5] > 92 µM | Potency [6] | Potency [7] | Potency [8] | activity change, negative = cytotoxicity [9] -2.68% and 2.84% | outcome [10] | outcome [11] | outcome [12] | outcome [13] | outcome [14] | outcome [15] | outcome [16] | Potency [17] | outcome [18] | max response [19] -4.52% and -4.66% | max response [20] -5.16% and -12.4%
